Measured values from PubChem BioAssay AID720690 (Broad Institute, 2013).
Results with a measured potency or affinity are listed apart. Unmarked numbers belong to inactive results.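 How the source made its calls: active means every repeat run showing a signal drop whose fitted half-maximal concentration is at most twice the top tested concentration; inconclusive means repeat runs disagree, or flat partial drop, or poor fit; inactive means the rest.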

Assay: general mammalian cell viability loss – activator set, cherry-pick, cytotoxicity control for miR-122 modulator project, dose response (AID 720690);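 further: 0% = neutral control wells and -100% = MG132 cytotoxic control wells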
Details: HEK293T viability, CellTiter-Glo luminescence, 48 h; series mostly up to 26 µM; activity change, negative = cytotoxicity: at the top concentration

Row | Structure (SMILES) | activity change, negative = cytotoxicity
1 | CN1C[C@@H]2[C@H](c3ccccc31)[C@@H](CO)N2C(=O)Nc1ccccc1 | -15.9%
2 | Cc1cc(C(F)F)n2ncc(C(=O)NCCc3ccccc3Cl)c2n1 | -0.237%
3 | CN1C(=O)c2cc(NC(=O)c3ccno3)ccc2OC[C@H]2O[C@@H](CC(=O)NCC3CC3)CC[C@@H]21 | -4.86%
4 | COc1cccc(-c2csc(N3CCN(CC(=O)Nc4ccc5c(c4)OCO5)CC3)n2)c1 | 5.74%
5 | COCCN(C[C@@H]1[C@@H](c2ccccc2)[C@H](CO)N1C(=O)C1CC1)C(C)=O | -9.14%
6 | COCCNC(=O)C[C@H]1CC[C@@H]2[C@H](COc3ccc(NC(=O)C4CCOCC4)cc3C(=O)N2C)O1 | 5.15%
7 | Cc1ccccc1-c1nc(CN2CCCC(C(=O)NCCCN3CCOCC3)C2)c(C)o1 (centres undefined) | -1.79%
8 | COC(=O)C[C@H]1CC[C@@H]2[C@@H](COc3ccc(NC(=O)Nc4ccc(Cl)cc4)cc3C(=O)N2C)O1 | -8.59%
9 | CO[C@@H]1CN(C)C(=O)c2cc(NC(=O)Nc3ccc(Cl)c(Cl)c3)ccc2OC[C@H](C)NC[C@H]1C | -20.4%
10 | CCNC(=O)C[C@@H]1CC[C@H]2[C@@H](COc3ccc(NC(=O)c4ccc(C(F)(F)F)cc4)cc3C(=O)N2C)O1 | -6.62% [at 23.5 µM]
11 | COCC(=O)Nc1ccc2c(c1)C(=O)N(C)[C@@H]1CC[C@@H](CC(=O)NCCCN(C)C)O[C@@H]1CO2 | -23.2%
12 | CC(=O)Nc1ccc2c(c1)C(=O)N(C)[C@@H]1CC[C@@H](CC(=O)NCc3ccc(Cl)cc3)O[C@H]1CO2 | 0.467% [at 23.5 µM]
13 | CCNC(=O)Nc1ccc2c(c1)C(=O)N(C)[C@H]1CC[C@@H](CC(=O)NCCOC)O[C@@H]1CO2 | -0.32%
14 | CC(=O)N1[C@H](CN(C(=O)c2ccc(F)cc2)C(C)C)[C@H](c2ccccc2)[C@@H]1CO | -14.4% [at 23.5 µM]
15 | C/C=C/c1ccc([C@@H]2[C@@H](CO)N(S(C)(=O)=O)[C@H]2CN(C)C(=O)CC)cc1 | -8.55%
16 | COc1ccc(C#Cc2ccc3c(c2)O[C@@H](CN(C)C(=O)CN2CCOCC2)[C@@H](C)CN([C@H](C)CO)S3(=O)=O)cc1 | -17.2%
17 | C=CCc1c(OC)ccc2ccc(=O)oc12 | 10.4%
18 | COCC(=O)Nc1ccc2c(c1)C(=O)N(C)[C@H]1CC[C@@H](CC(=O)NC3CCCC3)O[C@H]1CO2 | 9.16%
19 | COc1cccc(CNC(=O)C[C@H]2CC[C@@H]3[C@H](COc4ccc(NC(C)=O)cc4C(=O)N3C)O2)c1 | -12.8%
20 | c1ccc(-c2nnc3n2CCCC3)cc1 | 4.33%

Row | Structure (SMILES) | activity change, negative = cytotoxicity
21 | C/C=C/c1ccc([C@H]2[C@H](CO)N[C@@H]2CN(CC)C(=O)c2cccnc2)cc1 | -12.1%
22 | C=CCc1ccccc1OCC(O)CN1CCN(CCN2C(=O)c3cccc4cccc(c34)C2=O)CC1 (centres undefined) | 2.13%
23 | COC(=O)C[C@@H]1CC[C@H]2[C@@H](COc3ccc(NC(=O)c4ccc(F)c(F)c4)cc3C(=O)N2C)O1 | -15.5%
24 | CN(C)CCCNC(=O)C[C@@H]1CC[C@H]2[C@@H](COc3ccc(NC(=O)c4cccc(F)c4)cc3C(=O)N2C)O1 | -6.25%
25 | COc1cccc(CNC(=O)C[C@H]2CC[C@@H]3[C@@H](COc4ccc(NC(C)=O)cc4C(=O)N3C)O2)c1 | -11.6%
26 | COC(=O)C[C@@H]1CC[C@H]2[C@@H](COc3ccc(NC(=O)c4ccc(C(F)(F)F)cc4)cc3C(=O)N2C)O1 | -25.1% [at 23.5 µM]
27 | Cc1cc(NS(=O)(=O)c2ccc(NC(=O)C(CC(C)C)N3C(=O)c4ccccc4C3=O)cc2)nc(C)n1 (centres undefined) | 2.02%
28 | COc1ccc(C#Cc2ccc([C@@H]3[C@@H](CO)N4CCCCN(C(=O)Nc5ccccc5)C[C@H]34)cc2)cc1 | -28% [at 12 µM]
29 | C/C=C/c1ccc([C@H]2[C@@H](CO)N(C(=O)C3CC3)[C@H]2CNC(=O)NC(C)C)cc1 | 0.786%
30 | C[C@H](CO)N1C[C@H](C)[C@@H](CN(C)Cc2ccc(Oc3ccccc3)cc2)Oc2ncc(-c3cncnc3)cc2C1=O | -8.03%
31 | Cc1cc(C)n(C(=O)Cn2nc(C)c(Br)c2C)n1 | 13.1%
32 | CC(C)Oc1ccc(CNCCC2(C(C)C)CCOC(C)(C)C2)cc1 (centres undefined) | 12%
33 | C/C=C/c1ccc([C@@H]2[C@@H](CNC(=O)CC)N(Cc3ccccn3)[C@H]2CO)cc1 | -6.56%
34 | COc1cc(-c2nnc3sc(C4CCCCC4)nn23)cc(OC)c1OC | -26%
35 | CN1C(=O)c2cc(NC(=O)c3cccs3)ccc2OC[C@@H]2O[C@H](CC(=O)NCC(F)(F)F)CC[C@H]21 | -2.83%
36 | COc1cccc(CNC(=O)C[C@@H]2CC[C@@H]3[C@@H](COc4ccc(NC(C)=O)cc4C(=O)N3C)O2)c1 | -15.2%
37 | C=CCNC(=S)NNC(=O)c1cccn(Cc2ccc(Cl)c(Cl)c2)c1=O | -12%
38 | Cc1cc(C(=O)Nc2ccc3c(c2)C(=O)N(C)[C@H]2CC[C@H](CC(=O)N[C@H](C)c4ccccc4)O[C@H]2CO3)no1 | -17.2%
39 | C[C@@H]1CN([C@H](C)CO)C(=O)c2cc(-c3cncnc3)cnc2O[C@H]1CN(C)Cc1ccc(Oc2ccccc2)cc1 | -18.9%
